Screen size: about 5,500 compounds; about 2,000 (36%) were called active. Not shown: some 18% with an inconclusive outcome. Cut-off read from the data, not from the text of the source: active = normalized growth mostly below about 0.91 (no sharp cut-off); inconclusive = no clear call, values can overlap the other calls; inactive = mostly above about 0.92. The list shows a part of the results.
Assay: chemical genetic growth profiling, strain panel (AID 1159580);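 note: tested at 20 µM; growth read once vehicle control cultures reached saturation at 30 °C; 1 = growth at the plate median or of vehicle wells; lower values mean less growth of the strain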
Conditions: S. cerevisiae deletion strains, growth OD
[1] = locus YHR030C, strain SLT2, hits give low values
[2] = locus YJL095W, strain BCK1, hits give low values

Measured: normalized growth

O=C(/C=C/c1ccccc1)c1ccc(O)cc1O
active: locus YAL021C, strain ccr4, hits give low values 0.0748 | locus YAL026C, strain drs2, hits give low values 0.0615 | locus YAL030W, strain snc1, hits give low values 0.0587 | locus YBL061C, strain skt5, hits give low values 0.066 | locus YBR009C, strain hhf1, hits give low values 0.0651 | locus YBR023C, strain chs3, hits give low values 0.0637 | locus YBR171W, strain sec66, hits give low values 0.0801 | locus YBR231C, strain swc5, hits give low values 0.062 | locus YBR279W, strain paf1, hits give low values 0.0608 | locus YCL011C, strain gbp2, hits give low values 0.0582 | locus YCL016C, strain dcc1, hits give low values 0.0631 | locus YCL061C, strain MRC1, hits give low values 0.0667 | locus YCL069W, strain vba3, hits give low values 0.0608 | locus YCR088W, strain abp1, hits give low values 0.0623 | locus YDL005C, strain med2, hits give low values 0.0755 | locus YDL040C, strain nat1, hits give low values 0.0609 | locus YDR001C, strain nth1, hits give low values 0.0596 | locus YDR069C, strain doa4, hits give low values 0.0834 | locus YDR137W, strain rgp1, hits give low values 0.0879 | locus YDR159W, strain sac3, hits give low values 0.0941 | locus YDR195W, strain ref2 0.114 | locus YDR297W, strain sur2, hits give low values 0.0595 | locus YDR334W, strain swr1, hits give low values 0.0664 | locus YDR335W, strain msn5, hits give low values 0.0605 | locus YDR392W, strain spt3, hits give low values 0.0975 | locus YEL003W, strain gim4, hits give low values 0.0559 | locus YEL037C, strain rad23, hits give low values 0.059 | locus YEL061C, strain CIN8 (second series), hits give low values 0.0607 | locus YER015W, strain faa2, hits give low values 0.0634 | locus YER016W, strain bim1, hits give low values 0.0613 | locus YER111C, strain swi4, hits give low values 0.0739 | locus YER155C, strain BEM2 (second series), hits give low values 0.0936 | locus YFR010W, strain ubp6, hits give low values 0.0802 | locus YGL167C, strain pmr1, hits give low values 0.0759 | locus YGL173C, strain kem1, hits give low values 0.0714 | locus YGL227W, strain vid30, hits give low values 0.0642 | locus YGL240W, strain doc1, hits give low values 0.0905 | locus YGL253W, strain hxk2, hits give low values 0.054 | locus YHR013C, strain ard1, hits give low values 0.122 | locus YHR027C, strain rpn1, hits give low values 0.0687 | [1] 0.101 | locus YHR079C, strain IRE1, hits give low values 0.113 | locus YHR142W, strain chs7, hits give low values 0.0687 | locus YJL092W, strain hpr5, hits give low values 0.0609 | locus YJL095W, strain BCK1 (second series), hits give low values 0.0568 | [2] 0.131 | locus YJL115W, strain asf1, hits give low values 0.0751 | locus YJL129C, strain trk1, hits give low values 0.0857 | locus YJL154C, strain vps35, hits give low values 0.0627 | locus YJL164C, strain tpk1, hits give low values 0.0619 | locus YJL166W, strain qcr8, hits give low values 0.0694 | locus YJL187C, strain SWE1, hits give low values 0.0592 | locus YJR066W, strain TOR1, hits give low values 0.000815 | locus YKL160W, strain elf1, hits give low values 0.0634 | locus YKR026C, strain gcn3, hits give low values 0.0638 | locus YKR091W, strain srl3, hits give low values 0.0604 | locus YLL001W, strain dnm1, hits give low values 0.059 | locus YLL026W, hits give low values 0.0586 | locus YLL041C, strain sdh2, hits give low values 0.063 | locus YLR027C, strain aat2, hits give low values 0.0578 | locus YLR113W, strain HOG1, hits give low values 0.216 | locus YLR221C, strain rsa3, hits give low values 0.0573 | locus YLR258W, strain gsy2, hits give low values 0.0645 | locus YLR262C, strain YPT6 (second series), hits give low values 0.0856 | locus YLR320W, strain mms22, hits give low values 0.0956 | locus YLR342W, strain FKS1, hits give low values 0.064 | locus YLR357W, strain rsc2, hits give low values 0.137 | locus YLR370C, strain arc18, hits give low values 0.0633 | locus YLR384C, strain iki3, hits give low values 0.0625 | locus YML120C, strain ndi1, hits give low values 0.0602 | locus YMR058W, strain fet3, hits give low values 0.0605 | locus YMR125W, strain sto1, hits give low values 0.0837 | locus YMR129W, hits give low values 0.061 | locus YMR205C, strain PFK2, hits give low values 0.0908 | locus YMR231W, strain pep5, hits give low values 0.0723 | locus YNL071W, strain lat1, hits give low values 0.0616 | locus YNL183C, strain NPR1, hits give low values 0.000882 | locus YNL209W, strain ssb2, hits give low values 0.0674 | locus YNL248C, strain rpa49, hits give low values 0.0717 | locus YNL322C, strain KRE1 (second series), hits give low values 0.0685 | locus YNR049C, strain mso1, hits give low values 0.0592 | locus YOR001W, strain rrp6, hits give low values 0.0669 | locus YOR070C, strain gyp1, hits give low values 0.0587 | locus YOR080W, strain dia2, hits give low values 0.0676 | locus YOR083W, strain WHI5, hits give low values 0.0633 | locus YOR106W, strain vam3, hits give low values 0.0654 | locus YOR231W, strain MKK1, hits give low values 0.108 | locus YOR265W, strain rbl2, hits give low values 0.0582 | locus YOR270C, strain vph1, hits give low values 0.0904 | locus YOR290C, strain snf2, hits give low values 0.0728 | locus YPL051W, strain arl3, hits give low values 0.0614 | locus YPL078C, strain atp4, hits give low values 0.0665 | locus YPL106C, strain sse1, hits give low values 0.102 | locus YPL240C, strain hsp82, hits give low values 0.058 | locus YPL256C, strain CLN2, hits give low values 0.118

COc1ccc(/C=C/c2cc(O)cc(O[C@@H]3O[C@H](CO)[C@@H](O)[C@H](O)[C@H]3O)c2)cc1
inactive: locus YBR021W, strain FUR4, hits give low values 1.02 | locus YBR229C, strain ROT2, hits give low values 0.955 | locus YCL029C, strain bik1, hits give low values 0.984 | locus YDL035C, strain GPR1, hits give low values 0.972 | locus YDL074C, strain BRE1, hits give low values 1.02 | locus YDL101C, strain DUN1, hits give low values 1 | locus YDL134C, strain PPH21, hits give low values 1 | locus YDL185W, strain tfp1, hits give low values 0.974 | locus YDL192W, strain arf1, hits give low values 0.994 | locus YDR101C, strain arx1, hits give low values 1.01 | locus YDR150W, strain NUM1, hits give low values 0.997 | locus YDR162C, strain NBP2, hits give low values 0.977 | locus YDR318W, strain mcm21, hits give low values 0.986 | locus YDR388W, hits give low values 1 | locus YDR502C, strain sam2, hits give low values 0.998 | locus YEL061C, strain CIN8, hits give low values 0.994 | locus YER110C, hits give low values 0.987 | locus YER155C, strain BEM2, hits give low values 1.02 | locus YER167W, strain BCK2, hits give low values 0.978 | locus YGL078C, strain dbp3, hits give low values 0.987 | locus YGL086W, strain mad1, hits give low values 1.02 | locus YGL248W, strain PDE1, hits give low values 0.989 | locus YGR135W, strain pre9, hits give low values 0.994 | locus YGR252W, strain gcn5, hits give low values 0.964 | [1] 1 | locus YHR079C, strain IRE1 (second series), hits give low values 0.995 | locus YHR094C, strain hxt1, hits give low values 0.989 | locus YHR129C, strain ARP1, hits give low values 0.994 | locus YHR200W, strain rpn10, hits give low values 0.983 | locus YIL066C, strain RNR3, hits give low values 0.968 | locus YIL073C, strain SPO22, hits give low values 1.01 | locus YIL125W, strain kgd1, hits give low values 0.985 | locus YIR030C, strain dcg1, hits give low values 0.997 | [2] 1.04 | locus YJL134W, strain LCB3, hits give low values 0.994 | locus YJL168C, strain set2, hits give low values 0.998 | locus YJL187C, strain SWE1 (second series), hits give low values 1.01 | locus YJR043C, strain POL32, hits give low values 0.993 | locus YKL009W, strain mrt4, hits give low values 1 | locus YKL068W, hits give low values 0.979 | locus YKL085W, strain MDH1 (second series), hits give low values 0.982 | locus YKL085W, strain MDH1, hits give low values 0.982 | locus YKL190W, strain CNB1, hits give low values 1.01 | locus YKR001C, strain vps1, hits give low values 1.01 | locus YLR039C, strain RIC1, hits give low values 0.99 | locus YLR058C, strain SHM2, hits give low values 0.986 | locus YLR102C, strain apc9, hits give low values 0.987 | locus YLR262C, strain YPT6, hits give low values 0.961 | locus YLR268W, strain sec22, hits give low values 1.03 | locus YLR330W, strain CHS5, hits give low values 0.996 | locus YLR342W, strain FKS1 (second series), hits give low values 0.995 | locus YLR371W, strain rom2, hits give low values 0.978 | locus YLR418C, strain cdc73, hits give low values 0.984 | locus YML016C, strain PPZ1, hits give low values 0.992 | locus YML032C, strain rad52, hits give low values 0.97 | locus YML124C, strain tub3, hits give low values 0.987 | locus YMR078C, strain ctf18, hits give low values 0.994 | locus YMR223W, strain ubp8, hits give low values 0.985 | locus YMR307W, strain GAS1, hits give low values 0.965 | locus YNL067W, strain RPL9B, hits give low values 1.03 | locus YNL128W, strain TEP1, hits give low values 1 | locus YNL233W, strain BNI4, hits give low values 1.04 | locus YNL250W, strain rad50, hits give low values 0.965 | locus YNL271C, strain bni1, hits give low values 1 | locus YNL298W, strain CLA4, hits give low values 1.01 | locus YNL307C, strain MCK1, hits give low values 0.995 | locus YNL322C, strain KRE1, hits give low values 0.984 | locus YNR052C, strain pop2, hits give low values 1 | locus YOL006C, strain TOP1, hits give low values 1.05 | locus YOL012C, strain htz1 1.36 | locus YOL147C, strain pex11, hits give low values 0.988 | locus YOR061W, strain CKA2, hits give low values 0.971 | locus YOR069W, strain VPS5, hits give low values 0.993 | locus YOR136W, strain idh2, hits give low values 0.992 | locus YOR144C, strain elg1, hits give low values 0.985 | locus YOR184W, strain ser1, hits give low values 0.979 | locus YOR316C, strain cot1, hits give low values 0.999 | locus YPL055C, strain LGE1, hits give low values 1.01 | locus YPR119W, strain clb2, hits give low values 0.998 | locus YPR141C, strain kar3, hits give low values 0.982 | locus YPR163C, strain tif3, hits give low values 0.991 | locus YPR167C, strain met16, hits give low values 0.992 | strain wtn01, hits give low values 1.01

— PubChem BioAssay AID1159580 (chemical genetic matrix, 2015)
